# Measurements taken from PubChem BioAssay AID686978 (National Center for Advancing Translational Sciences (NCATS), 2013).
# Screen size: about 420,000 compounds; about 64,000 (15%) were called active. Roughly 27% stayed inconclusive and do not appear here. Calls come from the whole dose curve; as a rule, active = well fitted inhibition curve with a large enough effect; inconclusive = small, poorly fitted or top-dose-only effect; inactive = flat fitted curve, though single readings scatter. These entries were drawn from the full list.
# Experiment: qHTS for Inhibitors of human tyrosyl-DNA phosphodiesterase 1 (TDP1): qHTS in cells in absence of CPT; note: nearly all actives have a fitted effect of over 55% in size
# Settings: DT40 Tdp1-/- hTDP1 cells, no CPT, ATP luminescence, 48 h; activity change, negative = growth inhibition: at 46.2 µM (top of the series)
# Source text: Human tyrosyl-DNA phosphodiesterase 1 (TDP1) is a novel repair gene, and we propose to use it as a new target for anticancer drug development. TDP1 is not an essential protein, but under treatment with topoisomerase I poison (camptothecin: CPT), TDP1 works as a critical factor for cell survival. To directly identify novel TDP1 inhibitors active in a cellular environment, we have knocked-out the Tdp1 gene in chicken DT40 cells (Tdp1-/-) and generated a complemented counterpart cells that contains a stable transfection of the human TDP1 gene (Tdp1-/-;hTDP1 cells). For the primary screen, Tdp1-/-;hTDP1 cells will be exposed to small molecules in the presence or absence of CPT, and their growth kinetics will be evaluated after 48 hours by measuring ATP activity. […] The hit compounds will then be evaluated in the presence or absence of CPT using Tdp1-/- cells. […] In tertiary assays, biochemical gel-based assays will be used to assess whether the hit compounds specifically target TDP1.
# To this end, we have screened this cell line against the MLSMR in two primary screens. In one screen we add CPT and in the other we screen in the absence of CPT; this AID represents the screen where CPT was absent.
# NIH Chemical Genomics Center [NCGC]
# NIH Molecular Libraries Probe Centers Network [MLPCN]
# Assay Submitter (PI): Yves Pommier, NCI
# DT40-hTDP1 cells without 20 nM Camptothecin (add 20 microL of DMSO in 1 L of cell culture medium) were dispensed at 400 cells/5microL/well in tissue culture treated 1536-well white wall/solid bottom assay plates (Greiner Bio-One North America, NC, U.S.A.) using a Multidrop Combi 8 channel dispenser (Thermo Fisher, Waltham, MA, USA). 23 nL compounds and controls were transferred using the pin tool (Kalypsys, San Diego, CA, USA) to the assay plates. The assay plates were then incubated at 37 masculineC for a minimum 48 hr. Three microL of Cell Titer Glo solution was added to the plates and incubated at RT in dark for 30 min. Luminescence was read using ViewLux (Perkin Elmer) with 1 sec exposure slow speed, high gain and 2x binning.
# % is set by controls: 0 for no effect and ±100 for the full control effect; potency is the fitted concentration of half-maximal effect.
Compound,"activity change, negative = growth inhibition",Potency
COc1ccc(Cl)cc1NC(=O)CN1CCN(C(=O)N2CCOCC2)CC1,-16.6% (inactive),–
COc1cccc(NC(=O)CS(=O)(=O)c2cn(CC(=O)N3CCOCC3)c3ccccc23)c1,0.349% (inactive),–
O=C(CSc1nnc(-c2ccccn2)n1-c1ccccc1)Nc1ccc2c(c1)OCO2,-6.15% (inactive),–
NS(=O)(=O)c1ccc(NC2=CC(c3ccc(F)cc3)N(c3ccc(S(N)(=O)=O)cc3)C2=O)cc1 (stereo unspecified),15.4% (inactive),–
Cn1nc(-c2ccccc2)c(CO)c1Sc1ccccc1,-21.6% (inactive),–
Cc1cccc(OCC(=O)Nc2ccc(C(=O)O)cc2NC(=O)COc2cccc(C)c2)c1,-3.15% (inactive),–
CC(=O)Oc1ccc(C(=O)Nc2nccs2)cc1,-11.2% (inactive),–
Cc1c2cnn(CC(=O)NCc3ccccn3)c(=O)c2c(C)n1Cc1ccc(Cl)cc1,-21.2% (inactive),–
CCCOc1ccc(C(=O)CCC(=O)OC(C)C(=O)Nc2ccc(NC(C)=O)cc2)cc1 (stereo unspecified),-9.79% (inactive),–
Cc1[nH]c2ccccc2c1C(=O)C(=O)N(C)c1ccccc1,-24.6% (inactive),–
O=C(C1CCCO1)N(Cc1ccccc1)c1ccccc1 (stereo unspecified),-1.91% (inactive),–
CCOC(=O)c1cccc(NC(=O)CCc2nnc3ccc(N4CCOCC4)nn23)c1,-0.956% (inactive),–
Nc1cc(N)nc(SCc2cccc(F)c2)n1,2.63% (inactive),–
COC(=O)N/N=C/c1c[n+]([O-])c2ccccc2[n+]1[O-],–,0.0422 µM (active)
Cc1ccc(O)c(CCc2ccccc2)n1,-26.2% (inactive),–
CC1CN(C(=O)COC(=O)c2cccc(NS(=O)(=O)c3ccccc3)c2)CC(C)O1 (stereo unspecified),-19.5% (inactive),–
COc1ccc(/C=N/NS(=O)(=O)c2ccc(NC(C)=O)cc2)cc1,2.6% (inactive),–
Clc1cccc(N=C2NN=C(c3ccc4c(c3)OCCO4)CS2)c1,–,10.3 µM (active)
CCN1CCN(C(=O)CSc2ccc(C)cc2)CC1,-13.9% (inactive),–
CC(=O)O[C@H]1CC[C@@]2(C)C(=CC[C@@H]3[C@@H]2CC[C@]2(C)C(c4cccnc4)=CC[C@@H]32)C1,-23.6% (inactive),–
CN(C)S(=O)(=O)c1ccc(Cl)c(NC(=O)COC(=O)CC(NC(N)=O)c2ccc(Cl)cc2)c1 (stereo unspecified),6.6% (inactive),–
O=C(CSc1ccc([N+](=O)[O-])cn1)Nc1ccc(N2CCOCC2)c(Cl)c1,-0.829% (inactive),–

Compound,"activity change, negative = growth inhibition",Potency
CC(C)(C)OC(=O)C[C@H]1C/C=C\C[C@@H](CC(=O)N[C@H](CO)Cc2ccccc2)C(=O)NC[C@@H](c2ccccc2)OC1=O,–,18.4 µM (active)
Cc1cc(C)c(OCCN2CC(C)OC(C)C2)c(Br)c1 (stereo unspecified),–,16.4 µM (active)
Cc1c(C(=O)Nc2cccc(-c3nnc4n3CCCCC4)c2)oc2ccccc12,–,16.4 µM (active)
O=C(O)Cc1sc(-c2ccccc2)nc1-c1cccs1,-3.31% (inactive),–
CCC1CCCCN1C(=O)Cn1c(=O)n(CCCCCC(=O)NCc2ccccc2)c(=O)c2sccc21 (stereo unspecified),–,13 µM (active)
O=C(CN1C(=O)COc2ccc(Cl)cc21)N1CCOCC1,7.52% (inactive),–
Cc1ccc(OCC(=O)Nc2ccc(-c3nc4ncccc4o3)cc2)cc1,-27.8% (inactive),–
O=c1[nH]n2c(=O)c3c([nH]c2c1N=Nc1ccccc1)CCC3,-20.5% (inactive),–
O=C(NCCc1ccccc1)c1ccc(NC2=NC3CS(=O)(=O)CC3S2)cc1 (stereo unspecified),-3.78% (inactive),–
C(#CCN1CCOCC1)CCCN1CCOCC1,-4.04% (inactive),–
CC1CCN(C(=O)Cn2nnnc2CN2CCOCC2)CC1,6.65% (inactive),–
FC(F)(F)c1nnc2sc(-c3ccco3)nn12,15.9% (inactive),–
COc1cc(OC)cc(C(=O)NNC(=O)CNC(=O)c2ccc(Br)o2)c1,-1.82% (inactive),–
Cc1ccc(-c2ccc(CN3C(C(C)C)C(=O)N(Cc4cn(CCC5OCCCO5)nn4)CCS3(=O)=O)cc2)cc1 (stereo unspecified),–,11.6 µM (active)
CC1=C(/C=C/C(C)=C/C=C/C(C)=C/C=C/C=C(C)/C=C/C=C(C)/C=C/C2=C(C)CCCC2(C)C)C(C)(C)CCC1,-10.8% (inactive),–
CCN1CCN(CCCCOc2ccccc2F)CC1,-12.2% (inactive),–
CCN(CC(=O)Nc1c(F)cccc1F)C(=O)c1cnc(C)cn1,2.58% (inactive),–
CN(CC(=O)NCc1ccc(Cl)cc1)S(=O)(=O)c1cccs1,-22.6% (inactive),–
COC(=O)C1CCN(C(=O)NC2CC(=O)N(c3ccc4c(c3)OCCO4)C2)CC1 (stereo unspecified),0.284% (inactive),–
COc1ccc(CCNc2cc(C)nc3c(-c4ccc(Cl)cc4)c(C)nn23)cc1OC,–,18.4 µM (active)
C=CCOC(=O)C1=C[C@H](c2ccc(Br)cc2)C[C@H](OCCCCO)O1,-17.2% (inactive),–
CC(C)[C@@H]1NC(=O)c2cc([N+](=O)[O-])cc(I)c2NCCC[C@@H](C(=O)NC(CC(=O)O)C(N)=O)NC(=O)[C@H](CO)NC1=O (stereo partly specified),5.19% (inactive),–

Compound,"activity change, negative = growth inhibition",Potency
Cc1cc(N=CC2=C(O)CCCC2=O)no1,-0.68% (inactive),–
CC(CC(=O)Nc1ccc(F)cc1F)S(=O)(=O)c1ccc2c(c1)NC(=O)CO2 (stereo unspecified),-1.12% (inactive),–
Cc1cccc(CSc2nnc(C)c(=O)n2N)c1,-23% (inactive),–
Oc1ccc(-n2nnnc2SCc2c(F)cccc2Cl)cc1,0.835% (inactive),–
COc1cc(/C=N/Nc2nn3cnnc3c3ccccc23)cc(OC)c1OC,–,16.4 µM (active)
Cc1ccc(S/C(=N\S(=O)(=O)c2ccc(Cl)cc2)c2ccccc2)cc1,–,10.3 µM (active)
CSCCC(NC(=O)c1ccco1)C(=O)NCCc1ccc(F)cc1 (stereo unspecified),7.74% (inactive),–
Cc1cc2c(cc1S(=O)(=O)CCC(=O)NCc1ccccc1)OCC(=O)N2,-12.9% (inactive),–
CC(C)COc1ccc(C(=O)OCC(=O)NCCC2=CCCCC2)cc1,-16.4% (inactive),–
Cc1ccc(S(=O)(=O)N2CCOCC2)cc1NC(=O)COC(=O)c1cnccn1,8.82% (inactive),–
CN(C(=O)CSc1nnc(-c2c[nH]c3ccccc23)o1)C1CCS(=O)(=O)C1 (stereo unspecified),-10.9% (inactive),–
O=C(COC(=O)/C=C/c1cccc(Cl)c1)NCCc1ccccc1,-3.37% (inactive),–
CCC(=O)Nc1nc(OC)cc(OC)n1,-21.4% (inactive),–
Cc1cc(NC(=O)CN2C(=O)NC(CCc3ccccc3)C2=O)no1 (stereo unspecified),14.2% (inactive),–
CC(=O)Nc1c(-c2ccc(C)cc2)nc2ccc(Cl)cn12,17.1% (inactive),–
CC(C)(C)OC(=O)C[C@@H]1C/C=C\C[C@@H](CC(=O)N[C@H](CO)Cc2ccccc2)C(=O)NC[C@@H](c2ccccc2)OC1=O,–,20.6 µM (active)
Cc1cccc(C)c1NC(=O)C1(N(C(=O)c2ccccn2)c2ccc(O)cc2)CCCCC1,3.63% (inactive),–
CCCCNC(=O)N1CCN(S(C)(=O)=O)CC1,-8.63% (inactive),–
Cc1ccccc1NCC(=O)N/N=C\c1ccc([N+](=O)[O-])s1,–,9.2 µM (active)
CCCOCC(O)CC(CC)C(=O)NNC(=S)Nc1ccccc1 (stereo unspecified),-4.64% (inactive),–
CC[n+]1c(C)n(-c2ccccc2)c2ccc(NC(C)=O)cc21,–,2.59 µM (active)
CCN(CC)c1nc(C#N)nc(OC)n1,-20.1% (inactive),–

Compound,"activity change, negative = growth inhibition",Potency
O=c1oc(/C=C/c2ccccc2)nc2ccccc12,-24.3% (inactive),–
CC1=NNC(=O)C1CCC(=O)N/N=C(\C)c1ccc(Cl)cc1 (stereo unspecified),-2.58% (inactive),–
COc1cc(C(=O)Nc2cc(C(F)(F)F)ccc2N2CCOCC2)ccc1O,-18.6% (inactive),–
CCCCCCCN=C(C)c1ccccc1O,-1.56% (inactive),–
COc1ccc(NC(=O)CCCC(=O)c2ccccc2)cc1,-6.59% (inactive),–
CCCOc1ccc(N2CC(C(=O)Nc3ccccn3)CC2=O)cc1 (stereo unspecified),-2.41% (inactive),–
C/C(CC(=O)NCc1ccc(Cl)cc1)=N\NC(=O)COc1ccc(C)cc1Br,–,3.26 µM (active)
NC(=O)C1CCCN(CC(=O)N2CCN(c3ccccc3)CC2)C1 (stereo unspecified),-12.2% (inactive),–
Cc1ccc(S(=O)(=O)c2nc(-c3cccs3)oc2N2CCCCC2)cc1,–,23.1 µM (active)
O=C(NC1CCCC1)C(c1ccco1)N(C(=O)c1csnn1)c1ccccc1 (stereo unspecified),-9.4% (inactive),–
CCc1c(C)sc(NC(=O)OC)c1C(=O)N1CCOCC1,-12.6% (inactive),–
Cn1c(=O)n(C)c(=O)n(CC(=O)N2CCCCC2)c1=O,-9.66% (inactive),–
CC1=C(C)CC(C(=O)NNC(=O)c2csc3c2CCC(C(C)(C)C)C3)C(C(=O)O)C1 (stereo unspecified),2.16% (inactive),–
CCNC(=O)CC1C(=O)N(c2ccc(F)cc2)C(=O)N1CCc1sccc1C (stereo unspecified),-13.8% (inactive),–
COc1cc(Cl)c(C)cc1NC(=O)CSc1nnc(-c2cccnc2)n1Cc1ccco1,-22.2% (inactive),–
O=C(c1cccs1)N(C(=O)c1cccs1)c1ccccn1,-1.91% (inactive),–
S=C(NC1CCCCC1)NN1CCOCC1,11.9% (inactive),–
Cc1ccc(C(=O)NC2CCN(C(=O)Nc3ccccc3Cl)CC2)cc1,-16.2% (inactive),–
COc1ccc(C(=O)NCC2CCCO2)cc1S(=O)(=O)NCc1ccc(Cl)cc1 (stereo unspecified),-20.6% (inactive),–
COc1cccc(OCCn2c(-c3ccc(Br)cc3)nc3ccccc3c2=O)c1,-7% (inactive),–
Cc1ccccc1C(=O)NNC(=O)CN1C(=O)c2ccccc2C1=O,16.1% (inactive),–
O=C(Nc1ccc(S(=O)(=O)N2CCOCC2)cc1)C1CCN(S(=O)(=O)c2ccc(Cl)cc2)CC1,–,10.3 µM (active)

Compound,"activity change, negative = growth inhibition",Potency
S=c1[nH]nc(/C=C/c2ccccc2)o1,-6.07% (inactive),–
Cc1ccc(CN2CCN(c3ncccn3)CC2)c(C)c1,-19.4% (inactive),–
CCNC(=O)N1CCNC(=O)C1CC(=O)Nc1ccc(C(=O)OCC)cc1 (stereo unspecified),4% (inactive),–
O=C(O)c1cscn1,4.68% (inactive),–
Cc1ccc2c(C)nc(N3CCCC(C(=O)NC(C)(C)CO)C3)nc2c1 (stereo unspecified),-23.1% (inactive),–
O=C(NCCc1ccccc1)C(=O)NCC(c1ccco1)S(=O)(=O)c1ccccc1 (stereo unspecified),-56.5% (inactive),–
CC/C(Cc1ccccc1)=N/NC(=O)CCn1nnc2ccccc21,0.293% (inactive),–
C[C@H]1[C@H]2c3nc4ccccc4n3C[C@H]1ON2C1CCCCC1,-13.5% (inactive),–
COc1ccc(-c2cc(-c3nc(-c4cc(OC)c(OC)c(OC)c4)no3)[nH]n2)c(OC)c1,–,13 µM (active)
CCOc1ccc(OCC(=O)Nc2c3c(nn2C(C)(C)C)CS(=O)(=O)C3)cc1,4.73% (inactive),–
NCCCCCC(=O)N/N=C/c1ccc2nccnc2c1,-22.9% (inactive),–
CCc1ccccc1N1C(=O)C2C3CC(=O)C(c4ccccc43)C2C1=O (stereo unspecified),18.8% (inactive),–
C=C(C)CNC(=O)c1ccc(OC2CCN(C(=O)COC)CC2)cc1,-11.9% (inactive),–
C=C(C)CNC(=S)/N=c1\scc(C)n1CC,–,20.6 µM (active)
CNC(=O)/C(C#N)=C/c1c(F)cccc1Cl,–,9.2 µM (active)
Cc1cc(C)c(S(=O)(=O)N2CCC(C(=O)OCc3c(C)noc3C)CC2)c(C)c1,2.1% (inactive),–
O=C(NCN1CCN(CCO)CC1)c1cnccn1,-12.6% (inactive),–
Cc1ccc(-c2nc3ccc(Cl)cn3c2Cc2ccccc2)cc1,–,20.6 µM (active)
